This is one part of a sample in which hits are shown more often than they occur.
NOMO-1 viab: STK33 inhibitor candidate reducing NOMO-1 cell viability. NOMO-1 AML viability, CellTiter-Glo luminescence, 72 h. inhibition, % (concentration not given with the values). 37,000 compounds, 7.5% hits. AID 2330; in the data active = inhibition above about 80%; inconclusive = no clear call, values can overlap the other calls
STK33 kin inh: inhibitors of human STK33 kinase; 27,000 compounds, 0.44% hits; AID 2322; inhibition, % at 12.5 µM; Q9BYT3; ADP-Glo luminescence, MBP substrate; in the data active = inhibition above about 20%; inconclusive = no clear call, values can overlap the other calls
Target sequence (Q9BYT3 whole entry, looked up): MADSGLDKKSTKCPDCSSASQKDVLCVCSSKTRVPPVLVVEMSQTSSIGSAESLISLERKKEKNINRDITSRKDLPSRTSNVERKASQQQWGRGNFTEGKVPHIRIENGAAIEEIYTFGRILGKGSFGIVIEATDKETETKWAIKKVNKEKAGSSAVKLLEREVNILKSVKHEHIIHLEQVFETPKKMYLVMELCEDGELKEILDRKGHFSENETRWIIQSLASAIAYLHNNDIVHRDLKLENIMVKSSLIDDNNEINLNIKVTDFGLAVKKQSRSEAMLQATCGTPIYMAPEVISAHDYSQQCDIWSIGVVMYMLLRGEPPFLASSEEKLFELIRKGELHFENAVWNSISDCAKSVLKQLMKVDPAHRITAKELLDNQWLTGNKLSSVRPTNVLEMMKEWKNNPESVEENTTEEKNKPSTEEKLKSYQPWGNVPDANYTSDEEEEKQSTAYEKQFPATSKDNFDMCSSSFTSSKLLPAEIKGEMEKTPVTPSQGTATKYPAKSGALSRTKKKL
PD-1 reverse act: reversal of PD-1 mediated T-cell inhibition; activation, % (no concentration beside the values); 29,000 tested, under 10 active; primary human CD4 T cells, PD-L1 beads, CellTiter-Glo 96 h; AID 2316; call rule not given here;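 note: 0% = median vehicle wells and 100% = positive control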
* marks the source's active call; other numbers are inactive results; u = inconclusive; x = no result given.

SMILES	NOMO-1 viab	STK33 kin inh	PD-1 reverse act
O=C(CN1C(=O)c2ccccc2S1(=O)=O)Nc1ccccc1C(=O)N1CCOCC1	7	1	x
C[C@@H]1CN([C@H](C)CO)C(=O)Cc2cc(NC(=O)CCC(F)(F)F)ccc2O[C@@H]1CN(C)C(=O)Nc1ccc2c(c1)OCO2	2	-1	0
Cc1[nH]c2ccccc2c1C(c1ccccc1)N1CCN(C)CC1 (stereo not given)	117*	x	-7
C[C@H]1CN([C@@H](C)CO)C(=O)c2cccc(NC(=O)Nc3cccc4ccccc34)c2O[C@H]1CN(C)Cc1ccc(C(F)(F)F)cc1	53	x	-2
C[C@H]1CN([C@@H](C)CO)C(=O)c2cccc(NS(=O)(=O)c3cn(C)cn3)c2O[C@@H]1CN(C)Cc1ccncc1	-17	x	x
C[C@H](CO)N1C[C@H](C)[C@H](CN(C)CC2CCCCC2)Oc2ccc(NC(=O)c3ccncc3)cc2CC1=O	33	-1	x
C[C@@H]1C[C@H]2OCC3=CCC[C@H]([C@]1(CC(O)c1ccoc1)C(=O)O)[C@]32CO (stereo not given in full)	120*	0	-5
CCCCCC(=O)Cc1cc(O)c(O)c2c1C(=O)Oc1cc(O)c(C(=O)O)c(CCCCC)c1O2	108*	-9	-10
C[C@H]1CN([C@@H](C)CO)C(=O)c2cc(NC(=O)Cc3ccccc3)ccc2O[C@H]1CN(C)Cc1ccc(C(=O)Nc2ccccc2N)cc1	108*	x	-2
C[C@H](CO)N1C[C@H](C)[C@H](CN(C)CC2CCCCC2)Oc2ccc(NS(=O)(=O)c3ccccc3)cc2CC1=O	29	0	x
C[C@@H]1CCCCO[C@@H](CN(C)CC2CCCCC2)[C@@H](C)CN([C@H](C)CO)C(=O)c2cc(NC(=O)Nc3cccc4ccccc34)ccc2O1	112*	4	-11
C=CCN1C(=O)C(O)(CC(=O)c2ccc(C)o2)c2ccccc21 (stereo not given)	27	7	x
COc1cc(C2OC[C@@H]3[C@@H](c4cc(OC)c(O)c(OC)c4)OC[C@H]23)cc(OC)c1O (stereo not given in full)	14	8	1
COc1ccc(CN(C)C[C@@H]2Oc3ccc(NC(=O)Nc4ccc5c(c4)OCO5)cc3C(=O)N([C@@H](C)CO)C[C@H]2C)cc1	5	x	1
O=C(O)CCN1C(=O)C2C3c4ccccc4C(c4ccccc43)C2C1=O (stereo not given)	32	x	-1
C[C@H](CO)N1C[C@H](C)[C@H](CN(C)C(=O)Nc2ccc(C(F)(F)F)cc2)Oc2ccc(NC(=O)Nc3ccc(C(F)(F)F)cc3)cc2C1=O	74	x	-2
COc1ccccc1NC(=O)CSC1CC(=O)N(c2ccc(C)cc2)C1=O (stereo not given)	11	0	x
Cc1cc(C)c(C#N)c(SCC(O)CNc2ccc(Cl)cc2)n1 (stereo not given)	27	-5	1
Clc1nsnc1N1CCOCC1	5	0	-20
O=C(CC1(O)C(=O)Nc2ccc(F)cc21)c1ccco1 (stereo not given)	38	-1	1
C[C@@H]1CN([C@@H](C)CO)C(=O)c2cc(NS(=O)(=O)c3cccs3)ccc2O[C@@H]1CN(C)Cc1ccc(Oc2ccccc2)cc1	39	x	-1
Cc1ccc2c(C)c(C(=O)Nc3sc4c(c3C(=O)NCc3ccco3)CCC4)oc2c1	103*	-1	x
C[C@@H]1CN([C@H](C)CO)C(=O)c2cc(NC(=O)Nc3ccc(F)cc3)ccc2O[C@H]1CN(C)Cc1ccccc1	-5	x	0
O=C1CSC(=S)N1CCc1ccc(Cl)cc1	113*	x	0
C[C@H](CO)N1C[C@H](C)[C@@H](CN(C)S(=O)(=O)c2ccc(F)cc2)Oc2c(NC(=O)Nc3ccc(F)cc3)cccc2C1=O	29	x	0
SMILES	NOMO-1 viab	STK33 kin inh	PD-1 reverse act
C[C@H]1CN([C@@H](C)CO)C(=O)Cc2cc(NC(=O)Nc3ccc(C(F)(F)F)cc3)ccc2O[C@H]1CN(C)Cc1ccc(C(F)(F)F)cc1	136*	-2	-10
O=C(COc1ccc([N+](=O)[O-])cc1)Nc1ccc(Cl)c(-c2nc3ccccc3s2)c1	21	0	-2
COc1ccc(NC(=O)Nc2ccc3c(c2)C(=O)N([C@H](C)CO)C[C@H](C)[C@@H](CN(C)Cc2ccc(C(F)(F)F)cc2)O3)cc1	107*	x	-2
COC(CCc1ccc(O)c(O)c1)CC(=O)CCc1ccc(O)c(O)c1 (stereo not given)	x	-5	x
COc1ccc(NC(=O)Nc2cccc3c2O[C@@H](CN(C)S(=O)(=O)c2cccs2)[C@@H](C)CN([C@@H](C)CO)C3=O)cc1	20	x	-1
C[C@@H]1CN([C@@H](C)CO)C(=O)c2cc(NC(=O)Nc3ccc(F)cc3)ccc2O[C@@H]1CN(C)C(=O)Nc1ccc(C(F)(F)F)cc1	105*	x	-2
CC1(C)C(=O)C=CC2(C)C1CC(O)C1(C)C3=CCC(c4ccoc4)C3(C)CCC21 (stereo not given)	119*	1	-11
C[C@@H]1CCCCO[C@H](CN(C)Cc2ccccc2)[C@@H](C)CN([C@H](C)CO)C(=O)c2cc(NC(=O)c3ccccc3)ccc2O1	27	5	x
COc1ccc(CN(C)C[C@H]2Oc3c(NC(=O)c4nc5ccccc5s4)cccc3C(=O)N([C@H](C)CO)C[C@@H]2C)cc1	34	x	-2
Cc1ccc(S(=O)(=O)NCC(=O)Nc2ccc(Br)cc2F)cc1	-12	0	0
C[C@@H]1CN([C@H](C)CO)C(=O)c2cc(NS(=O)(=O)c3ccc(Cl)cc3)ccc2O[C@H]1CN(C)Cc1ccc(C(F)(F)F)cc1	123*	x	-1
C=C1CCC(O)/C(C)=C\CC(C(C)C)C(OC2OC(COC(C)=O)C(O)C(O)C2O)C1 (stereo not given)	0	0	1
C[C@@H]1CN([C@H](C)CO)C(=O)c2cc(NS(=O)(=O)c3ccccc3)ccc2O[C@@H]1CN(C)Cc1ccc(C(F)(F)F)cc1	7	x	0
Cc1ccc(-c2nc3ncccc3o2)cc1NC(=O)COc1cc(C)c(Cl)c(C)c1	61	2	-3
C[C@@H]1CN([C@H](C)CO)C(=O)c2cccc(NC(=O)c3nc4ccccc4s3)c2O[C@H]1CN(C)S(=O)(=O)c1cccs1	24	x	x
C[C@H](CO)N1C[C@H](C)[C@@H](CN(C)Cc2ccc(C(=O)Nc3ccccc3N)cc2)Oc2c(NC(=O)Nc3ccc(F)cc3)cccc2C1=O	125*	x	-1
C[C@H]1CN([C@@H](C)CO)C(=O)Cc2cc(NS(=O)(=O)c3ccc(F)cc3)ccc2O[C@@H]1CN(C)Cc1ccc(C(F)(F)F)cc1	90*	4	x
Cn1c(SCC(=O)Nc2ccccc2Cl)nnc1-c1ccc(Br)cc1	16	2	x
CNC[C@H]1Oc2ccc(NS(=O)(=O)c3c(C)noc3C)cc2C(=O)N([C@H](C)CO)C[C@@H]1C	8	x	0
C[C@@H]1CN([C@@H](C)CO)C(=O)c2cccc(NC(=O)C3CC3)c2O[C@H]1CN(C)C	7	x	-1
COc1cc(/C=C2\Oc3cc(O)ccc3C2=O)ccc1O	-2	78*	2
COc1ccc(CN(C)C[C@H]2Oc3ccc(NC(=O)Nc4ccccc4)cc3C(=O)N([C@@H](C)CO)C[C@H]2C)cc1	25	x	1

High-throughput results deposited in PubChem by Broad Institute.
